{"source": "the supplement of paper PMC11219838", "note": "Unmarked numbers belong to inactive results."}
{"system": "Caenorhabditis elegans L1 (N2)", "assay": "survival and reproduction score of C. elegans L1 (0: 0-10 living worms, 1: 11-20, 2: 21-50, 3: >50, 4: overgrown) (score 0-4); higher = more worms, less nematicidal, active = 1 or less; extreme values may be limits of the assay", "settings": "60 µM; 6 days; temperature: 20 °C", "in_short": "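In liquid NGM with E. coli HB101, approximately 20 synchronized C. elegans N2 L1s per 96-well well were exposed to compound at 60 µM final (0.6% v/v DMSO) for 6 days at 20 °C with shaking at 200 rpm in sealed plates. Survival and reproduction were judged under a dissection microscope as an ordinal rating of living worms per well. Ratings went from 0 (0–10 worms) to 4 (overgrown, starved) and were averaged over two biological replicates.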"}
{"smiles": "Cc1cc(OC(C)c2nc(-c3cccnc3)no2)ccc1Cl", "note": "(centres undefined)", "survival and reproduction score": 4}
{"smiles": "Ic1ccc(OCc2nc(-c3ccncc3)no2)cc1", "survival and reproduction score": 4}
{"smiles": "COc1ccccc1OCc1nc(-c2ccc(Br)cc2)no1", "survival and reproduction score": 4}
{"smiles": "CCc1ccc(C(=O)Nc2ccccc2-c2nc(-c3ccncc3)no2)cc1", "survival and reproduction score": 4}
{"smiles": "CC(C)(C)C(=O)Nc1ccccc1-c1nc(-c2ccncc2)no1", "survival and reproduction score": 4}
{"smiles": "Cc1ccc(CSc2nnc(-c3cccc(Br)c3)o2)c(C)c1", "survival and reproduction score": 4}
{"smiles": "O=C(CSc1nnc(-c2ccc(Cl)cc2)o1)Nc1nccs1", "survival and reproduction score": 4}
{"smiles": "CCOc1ccccc1-c1nnc(SCC(=O)Nc2ccccc2)o1", "survival and reproduction score": 4}
{"smiles": "COc1ccc(-c2noc(C3CCCCC3)n2)cc1", "survival and reproduction score": 4}
{"smiles": "COc1cccc(-c2nnc(SCC(=O)Nc3ccccc3)o2)c1", "survival and reproduction score": 4}
{"smiles": "CCC(=O)Nc1ccccc1-c1nc(-c2ccccn2)no1", "survival and reproduction score": 4}
{"smiles": "Cc1ccc(C(=O)Nc2ccccc2-c2nc(-c3ccncc3)no2)cc1C", "survival and reproduction score": 4}
{"smiles": "Cc1ccccc1CSc1nnc(-c2ccccc2)o1", "survival and reproduction score": 4}
{"smiles": "CC(C)(C)c1ccc(-c2nnc(SCC(=O)c3ccc(F)cc3)o2)cc1", "survival and reproduction score": 4}
{"smiles": "Cc1cc(C)c(CSc2nnc(-c3ccccc3)o2)c(C)c1", "survival and reproduction score": 4}
{"smiles": "Cc1ccc(SC(C)c2nc(-c3ccncc3)no2)cc1", "note": "(centres undefined)", "survival and reproduction score": 4}
{"smiles": "Cc1cccc(-c2nnc(SCC(=O)NC(C)c3ccccc3)o2)c1", "note": "(centres undefined)", "survival and reproduction score": 4}
{"smiles": "CC(C)(C)NC(=O)CSc1nnc(-c2ccc(C(C)(C)C)cc2)o1", "survival and reproduction score": 4}
{"smiles": "COc1cccc(-c2nnc(SCC(=O)NC3CCCCC3)o2)c1", "survival and reproduction score": 4}
